# Laboratory results published in PubChem BioAssay AID485318 (Broad Institute, 2010).
# The campaign covered roughly 1,400 compounds. Fewer than 10 were called active.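 How the source made its calls: active means fluorescence-lowering compounds whose fitted half-maximal concentration is at or below ten times the highest valid dose tested; inconclusive means flat curve at 30 to 70% inhibition, or poor fit; inactive means the rest.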 A selection follows.
# Biological target: Histone deacetylase 3 (Homo sapiens) (UniProt O15379)
# Sequence (O15379 whole entry, looked up): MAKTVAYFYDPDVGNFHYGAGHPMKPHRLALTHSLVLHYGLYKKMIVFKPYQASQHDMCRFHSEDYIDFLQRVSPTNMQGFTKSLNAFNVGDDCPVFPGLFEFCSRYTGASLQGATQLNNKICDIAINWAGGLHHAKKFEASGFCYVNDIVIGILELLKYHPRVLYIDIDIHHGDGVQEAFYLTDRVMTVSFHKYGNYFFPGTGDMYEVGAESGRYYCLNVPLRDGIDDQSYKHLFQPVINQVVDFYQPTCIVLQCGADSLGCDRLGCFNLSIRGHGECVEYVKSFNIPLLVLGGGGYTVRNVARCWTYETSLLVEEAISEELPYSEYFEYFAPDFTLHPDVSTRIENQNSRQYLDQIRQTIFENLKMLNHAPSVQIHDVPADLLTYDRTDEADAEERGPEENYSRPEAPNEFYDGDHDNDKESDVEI
# Test: inhibition of human HDAC3 enzymatic activity – biochemical, fluorescence, cherry-picked samples, counter-screen for JMJD2C/GASC1 demethylase inhibitor project, dose response (AID 485318);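 further: enzyme preincubated with compound before substrate and trypsin were added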
# Settings: recombinant HDAC3, fluorogenic peptide/trypsin coupled; series mostly up to 12 µM
row,Compound,outcome
1,COc1cccc(OC)c1C(=O)NC(=S)N1CCOCC1,inactive
2,COc1cccc(-n2nnc3c(=O)n(Cc4ccccc4F)cnc32)c1,inactive
3,CCn1c(SCC(=O)NCc2ccco2)nnc1-c1cccs1,inactive
4,CSc1nc(N)nc2c1ncn2CC(=O)N[C@H](C)c1cccc2ccccc12,inactive
5,COC(=O)C1=C(C)N(Cc2ccccc2)C(=NCCc2c[nH]c3ccccc23)N[C@H]1c1ccccc1,inactive
6,CC(=O)c1c(C)[nH]c(C(=O)NCCC2=CCCCC2)c1C,inactive
7,COc1ccc(S(=O)(=O)Nc2ccc3c(c2)CC(=O)N([C@@H](C)CO)C[C@H](C)[C@@H](CN(C)S(=O)(=O)c2ccc(F)cc2)O3)cc1,inactive
8,COc1ccccc1NC(=O)COC(=O)c1[nH]c(=O)[nH]c(=O)c1N,inactive
9,Cc1cccc(N2CC(C(=O)Nc3nnc(SCC(=O)Nc4nccs4)s3)CC2=O)c1 (stereo not given),inactive
10,CN(C)c1nc(C(=O)Nc2ccccc2)nc(N(C)C)n1,inactive
11,CCOc1ccc(-c2nc(CSCC(=O)NC3CCCc4ccccc43)c(C)o2)cc1 (stereo not given),inactive
12,Cc1cc2cc3c(cc2nc1SCC(=O)N1CCOCC1)OCO3,inactive
13,CC(C)(C)OC(=O)CNC(=O)c1[nH]cnc1C(=O)N[C@@H](CCCCN)C(=O)OC(C)(C)C,inactive
14,COc1ccc(OC)c(Nc2nnc(C)c(=O)[nH]2)c1,inactive
15,O=C(O)CCCNC(=O)c1cccc(C(=O)NCCCC(=O)O)n1,inactive
16,O=C(O)c1cc(O)c2c(c1)[C@@H]([C@H]1c3cc(C(=O)O)cc(O)c3C(=O)c3c(O[C@@H]4O[C@H](CO)[C@@H](O)[C@H](O)[C@H]4O)cccc31)c1cccc(O[C@@H]3O[C@H](CO)[C@@H](O)[C@H](O)[C@H]3O)c1C2=O,inactive
17,CN(C)CCNC(=O)c1onc(CSc2ccncc2)c1C(=O)NCCN(C)C,inactive
18,N#CC(C(=O)NCCc1ccccc1)c1nc2ccccc2nc1N1CCOCC1 (stereo not given),inactive

row,Compound,outcome
1,COc1ccc(NC(=O)CNC(=O)c2nn(-c3ccc(OC)c(Cl)c3)c(=O)c3ccccc23)c(OC)c1,inactive
2,Cc1ccc(-c2noc(C3CCN(S(C)(=O)=O)CC3)n2)o1,inactive
3,Cc1nnc(N2C(=O)c3cccc4c([N+](=O)[O-])ccc(c34)C2=O)s1,inactive
4,CCOC(=O)CCCCCC(=O)Nc1ccc2c(c1)CC(=O)N([C@@H](C)CO)C[C@H](C)[C@@H](CN(C)C(=O)Nc1ccc3c(c1)OCO3)O2,inactive
5,CSc1ccccc1C(=O)Nc1ccc(C)c(C)c1,inactive
6,CC(C)N(C(=O)[C@H]1CC(CC(=O)NCc2cccc(C(F)(F)F)c2)C(=O)N2CCc3c([nH]c4ccccc34)[C@]12C)C(C)C (stereo not given in full),inactive
7,N#Cc1ccc(C23OCCN2CCn2nc4ccccc4c23)cc1 (stereo not given),inactive
8,CCc1ccc(NC(=O)C/C(C)=N/NC(=O)COc2ccc(C)cc2Br)cc1,inactive
9,COc1ccc(-c2csc(NNC3=NCCCCC3)n2)cc1,inactive
10,CC1(C)C2CCC1(CS(=O)(=O)N1CCN(c3ccccc3F)CC1)C(=O)C2 (stereo not given),inactive
11,Cc1ccc(O)c(C(=O)c2cc(C#N)c(=O)n(CC3CCCO3)c2)c1 (stereo not given),inactive
12,CCOC(=O)c1ccc2c(c1)nc(COc1ccc3ccccc3c1)n2CC,inactive
13,O=C(NCc1ccccn1)c1ccc(OC2CCN(Cc3cccs3)CC2)cc1,inactive
14,CCOC(=O)c1sc(Nc2nc(OC)cc(OC)n2)nc1C,inactive
15,CN(C)C(=O)c1cccc(-c2csc(N3CCC(C(N)=O)CC3)n2)c1,inactive
16,COc1ccc(-c2ccc3oc(-c4ccsc4)cc(=O)c3c2)cn1,inactive
17,COc1ccc(CCNC(=O)c2cccc(NS(=O)(=O)c3ccccc3F)c2)cc1OC,inactive
